Bioassay records: PubChem, Fisher Drug Discovery Resource Center
mcGAS inh: cyclic GMP-AMP synthase inhibitors, mouse, primary biochemical chemiluminescence. Q8C6L5. recombinant cGAS, Kinase-Glo ATP depletion luminescence. inhibition, % at 12.5 µM. actives 0.15% (n = 160,000). AID 1259399, 2018;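 note: 0% = negative control wells and 100% = reference inhibitor with no enzyme activity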
NPYLR7 ag: agonists of mosquito NPYLR7 receptor, primary screen, cell-based, Aedes aegypti, calcium fluorescence, mosquito biting behavior; HEK293T NPYLR7/Galpha15, GCaMP6s calcium fluorescence; AID 1259423, 2018; activation, % at 10 µM; actives 0.15% (n = 270,000); in the data active = activation above about 40%;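 note: 0% = vehicle and 100% = reference agonist at the receptor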
hcGAS inh: Primary biochemical luminescence assay for human cyclic GMP-AMP synthase inhibitors; Q8N884; recombinant h-cGAS, ATP depletion, Kinase-Glo luminescence; inhibition, % at 12.5 µM; actives 0.081% (n = 290,000); AID 1259398, 2018;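 note: 0% = vehicle reaction and 100% = reaction without DNA for no activity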
Target sequence (Q8N884 whole entry, looked up): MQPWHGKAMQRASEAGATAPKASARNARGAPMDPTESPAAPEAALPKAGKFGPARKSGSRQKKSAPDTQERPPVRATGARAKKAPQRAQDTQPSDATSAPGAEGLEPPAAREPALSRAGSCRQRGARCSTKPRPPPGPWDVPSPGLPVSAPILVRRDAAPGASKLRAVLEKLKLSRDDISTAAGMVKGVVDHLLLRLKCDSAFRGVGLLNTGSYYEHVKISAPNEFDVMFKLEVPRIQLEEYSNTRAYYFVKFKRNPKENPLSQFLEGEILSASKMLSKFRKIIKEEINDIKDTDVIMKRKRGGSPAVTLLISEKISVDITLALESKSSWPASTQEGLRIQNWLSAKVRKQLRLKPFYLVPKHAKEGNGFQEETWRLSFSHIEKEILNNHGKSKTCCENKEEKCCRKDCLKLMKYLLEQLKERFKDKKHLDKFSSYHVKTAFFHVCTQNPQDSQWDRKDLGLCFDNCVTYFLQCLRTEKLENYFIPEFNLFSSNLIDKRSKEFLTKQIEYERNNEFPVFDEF
* marks the source's active call; other numbers are inactive results; / = no result shown; + = active, no number; ! = a repeat was not active. Hits are enriched below; roughly 0.3% of the tested compounds scored in any of these assays. Cut-off read from the data, not from the text of the source, unless noted: active = inhibition above about 40%; inactive = the rest.

SMILES	mcGAS inh	NPYLR7 ag	hcGAS inh
O=c1oc2c(CN3CCN(CCO)CC3)c(O)ccc2cc1-c1ccc(Cl)cc1	-7.2	7.1	-7.8
C=CCN1C(=O)/C(=C\c2ccc(O)cc2)SC1=S	-6.1	54.9*	-7.5
O=C1CC(C(=O)N2CCN(c3nccs3)CC2)C2(CCCCC2)O1 (stereo unspecified)	-5.6	/	-3.2
O=C1C(=Cc2ccc(OC(F)F)cc2OC(F)F)Oc2cc(O)ccc21	/	41.4*	-4.6
COc1cccc(OC)c1OCCCOc1ccc([N+](=O)[O-])cc1	/	-5.2	-0.8
CCN(CC)C(=O)COC(=O)c1cccc(N2CC(=O)C(c3nc4ccccc4s3)C2=N)c1 (stereo unspecified)	-6.3	-1.2	-7.6
CCOC(=O)C(=CNc1c(C)n(C)n(-c2ccccc2)c1=O)C(=O)OCC	-1.2	-5.9	0.6
O=C1N=c2ccccc2=C1c1sc(=S)n(-c2ccccc2)c1O	-4.8	-10.2	-5.3
COc1ccc(N2C(=O)/C(=C\c3ccc[nH]3)N(C)C2=S)c([N+](=O)[O-])c1	-8.3	45.6*	-3.8
O=C(NCc1cccc(F)c1F)c1ccc(-c2cc(-c3cccc4c3OCCO4)[nH]n2)cc1	104.6*	/	-5.1
O=C(O)c1csc(CSc2nnc(-c3ccncc3)n2-c2cccc(C(F)(F)F)c2)n1	0.5	48.5*	0.6
COc1ccc(N2CCN(c3nc(SCc4cccc(C(=O)NCc5ccccn5)c4)nc(C)c3C)CC2)cc1	-8.3	4.9	-4.8
O=C(NCC(=O)N1CCN(c2ccccn2)CC1)c1ccccc1	/	-0.1	-13.9
COC(=O)c1cc(-c2ccccc2)sc1NC(=O)CCCl	-3.8	-4.2	-4.5
N#C/C(=C/c1ccc(N2CCCCC2)o1)c1cccc(F)c1	/	63.4*	-1.2
CCN(C(=O)c1sc(NC(=O)CCl)c(C#N)c1C)C1CCCCC1	1.2	-7.0	-2.6
CCCN(Cc1ccsc1)CC(O)COc1ccccc1 (stereo unspecified)	40.6*	26.8	-4.1
O=C1/C(=C/c2csnn2)CCOc2cc(Br)ccc21	53.0*	13.0	-5.9
CS(=O)(=O)c1ccc(-c2cccc3c2OC(CNC(=O)c2cc[n+]([O-])cc2)C3)cc1 (stereo unspecified)	-9.6	75.6*	-5.9
O=C(O)CN1C(=O)/C(=C/c2cc(Br)c(O)c(Br)c2)SC1=S	6.5	250.8*	2.6
O=C(CNC(=O)c1ccc(F)c(F)c1)Nc1ccnc2ccnn12	/	9.5	-4.8
O=c1cc(O)c2ccc(O)cc2o1	0.5	3.1	2.9
CCCCN(C)C1=CC2=CC(=C(C#N)C#N)CCC2CC1 (stereo unspecified)	-4.9	+	-8.9
CCOc1ccc(S(=O)(=O)n2ccc(C)n2)cc1C	-9.1	5.2	-10.0
COc1cc(C=C2COc3ccccc3C2=O)ccc1OCc1ccccc1	11.7	-3.6	-4.8
SMILES	mcGAS inh	NPYLR7 ag	hcGAS inh
O=C1/C(=C/c2cc3ccccc3o2)Oc2c1ccc(O)c2CN1CCN(CCO)CC1	4.8	108.4*	4.6
CC(C)c1ccc(-n2c(C#Cc3ccccc3)n[nH]c2=S)cc1	-4.3	-0.2	-4.2
COc1ccc(C=C(C#N)c2nc(-c3ccc(F)cc3)cs2)cc1O	-4.0	14.4	-5.5
COc1ccccc1C=C1SC(=S)N(Cc2ccco2)C1=O	/	11.4	-9.2
O=C(Nc1ccc(Cl)cn1)c1[nH]ncc1[N+](=O)[O-]	/	0.9	60.5*
CCC1=NN2C(=N)/C(=C\c3ccccc3Br)C(=O)N=C2S1	/	2.0	15.8
CCCCN1C(=O)C(=Cc2cccnc2)NC1=S	/	5.6	-6.3
O=C(/C=C/c1ccc(Cl)cc1Cl)n1cccn1	43.7*	-10.4	4.0
Cc1ccc(-c2noc(COc3cc4oc(=O)cc(C)c4cc3Cl)n2)cc1	/	1.3	-2.3
Cc1cc(C(=O)NC(c2ccccc2)c2ccccc2)n2nc(C(C)(C)C)cc2n1	59.1*	20.9	-2.8
CCN(CC)CCNc1nc2c(F)cccc2s1	/	4.3	-9.7
O=C(CCCc1cccs1)N1CCCC(CNS(=O)(=O)c2cccs2)C1 (stereo unspecified)	/	20.9	-4.6
C=CCNC(=O)c1ccccc1N1CCC(NC(=O)COC)CC1	54.5*	-0.7	-7.4
CC(NC(=O)c1ccoc1)C(=O)Nc1cc(C(F)(F)F)ccc1O (stereo unspecified)	/	0.7	4.4
CC(C)CN(Cc1ccsc1)CC(O)COc1ccc(Cl)cc1 (stereo unspecified)	-4.1	6.3	-6.0
Cc1cc(C)c(C)c(S(=O)(=O)N2CCN(Cc3cc(=O)c(OCc4ccc(C(C)(C)C)cc4)co3)CC2)c1C	-5.2	26.9	-11.7
Cc1[nH]n2c(=O)c(C#N)c(-c3ccccc3)nc2c1-c1ccccc1	/	-5.3	53.7*
O=c1cc(-c2ccccc2)oc2cc(O)cc(O)c12	-1.4	-2.4	7.6
CC(C)(O)C#Cc1ccc(C(=O)NCc2cnn(-c3ccc(F)cc3)c2)o1	-17.9	5.3	-7.4
COc1ccc(S(=O)(=O)NC(C)c2ccncc2)cc1F (stereo unspecified)	/	2.2	-14.6
CS(=O)(=O)NCc1ccc(NC(=O)c2cc3ccccn3c2)cc1	/	-0.8	-5.8
COCCN1C(=O)/C(=C/c2ccc(O)c(OC)c2)SC1=S	/	49.7	-34.3
O=C1c2c(O)ccc(O)c2C(=O)c2c(NCCNCCO)ccc(NCCNCCO)c21	76.5*	-5.1	42.2*!
CC1CCN(c2ccc(NC(=O)c3ccc([N+](=O)[O-])cc3Cl)cc2C(=O)NCC2CCCO2)CC1 (stereo unspecified)	-5.1	/	-9.3
O=C(O)CN1C(=O)/C(=C\c2ccc(O)cc2)SC1=S	/	59.3*	-5.4
SMILES	mcGAS inh	NPYLR7 ag	hcGAS inh
COCCNc1oc2c(c1-c1ccc([N+](=O)[O-])cc1)c(=O)oc1ccccc12	-7.1	-7.6	-1.9
Cc1cc(O)c(CN2CCN(CCO)CC2)c2c1C(=O)/C(=C/c1ccco1)O2	-10.2	28.0	-2.2
Cc1cc(-c2ccco2)nc2cc3c(cc12)OCO3	/	-0.1	0.7
COc1ccc(C=C2Oc3cc(O)ccc3C2=O)c(OC)c1	/	33.7	-8.1
COc1ccc(S(=O)(=O)Oc2ccc(CN(C(=O)c3cccc(F)c3)C3CC3)cc2)cc1	-5.3	2.4	-3.5
CCOc1c(C)cnc2c1c(=O)n(CC(=O)N1CCc3ccccc31)c(=O)n2C	-6.0	2.4	-4.9
N#Cc1ccccc1NC(=O)c1n[nH]c([N+](=O)[O-])c1Br	/	-2.6	43.9*
C=CCC1=CC(=Cc2c(N)n3nc(Cc4cccs4)sc3nc2=O)C=C(OC)C1=O	/	94.9*	1.6
Cc1cc2c(c(-c3cccs3)c1)OC(CN)C2 (stereo unspecified)	/	0.5	-9.4
Cc1cc([N+](=O)[O-])ccc1N1C(=O)/C(=C\c2ccncc2)N(C)C1=S	13.1	20.2	-6.0
COc1cc(C=C(C#N)C(N)=O)cc(OC)c1O	/	24.2	8.8
S=c1[nH]nc(-c2sc3ccccc3c2Cl)o1	47.2*	0.3	50.5*!
COc1cccc(C(=O)Oc2ccc3c(c2)O/C(=C\c2ccc(C)o2)C3=O)c1	-0.6	-5.6	-0.1
O=C1NC(=O)C(=Cc2cccc(Cl)c2Cl)S1	/	8.6	-3.3
